Data as given in the supplement of paper PMC10849652.
The full data set covers some 8,800 targets. This sample favours those with a hit. About 0.5% of all pairs of compound and target were hits. A number with no mark means an inactive call.

Tests used:
Experiment in all cases: log2 fold change, soluble protein after heating vs DMSO (PISA); higher = thermal stabilisation; K562 lysate, 10 uM; active = over 0.2 and 3.5 SD of the protein, either way, in both replicates (recomputed)
vemurafenib = compound: CCCS(=O)(=O)Nc1ccc(F)c(C(=O)c2c[nH]c3ncc(-c4ccc(Cl)cc4)cc23)c1F [vemurafenib]
Method in brief: (§1)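 K562 pellets were dounce-homogenised in PBS pH 7.4 with 1 mM MgCl2, and the crude extract at 1 mg/mL protein was treated with 10 μM compound for 30 min. Aliquots were heated for 3 min across 48°C-58°C, pooled, and brought to 0.5% NP-40 at 4°C; soluble protein was the supernatant after 21,000xg for 90 min. Soluble protein was quantified by TMTpro 16plex LC-MS/MS with channel sums equalised, and reported as log2 fold change in thermal stability against DMSO controls, with values from duplicates.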

[1] = compound: CCCS(=O)(=O)Nc1ccc(F)c(C(=O)c2c[nH]c3ncc(Cl)cc23)c1F
Method in brief: as §1

barasertib = compound: CCN(CCCOc1ccc2c(Nc3cc(CC(=O)Nc4cccc(F)c4)[nH]n3)ncnc2c1)CCOP(=O)(O)O [barasertib]
Method in brief: as §1

[2] = compound: CC[C@@H]1C(=O)N(C)c2cnc(Nc3ccc(C(=O)NC4CCN(C)CC4)cc3OC)nc2N1C1CCCC1
Method in brief: as §1

volasertib = compound: CC[C@@H]1C(=O)N(C)c2cnc(Nc3ccc(C(=O)N[C@H]4CC[C@H](N5CCN(CC6CC6)CC5)CC4)cc3OC)nc2N1C(C)C [volasertib]
Method in brief: as §1

[3] = compound: CCn1c(C(=O)N(C2CC2)C2CC2)cc2c3c(ncn3C)c(Nc3cc(C)n(C)n3)nc21
Method in brief: as §1

[4] = compound: CCn1cc(-c2ccnc3[nH]c(-c4cccc(CN(C)C)c4)cc23)c(-c2ccc(NC(=O)N(C)C)cc2)n1
Method in brief: as §1

[5] = compound: CN1CCC(CNc2ccc3ncc(-c4cccc(OC(F)(F)F)c4)n3n2)CC1
Method in brief: as §1

saracatinib = compound: CN1CCN(CCOc2cc(OC3CCOCC3)c3c(Nc4c(Cl)ccc5c4OCO5)ncnc3c2)CC1 [saracatinib]
Method in brief: as §1

sotrastaurin = compound: CN1CCN(c2nc(C3=C(c4c[nH]c5ccccc45)C(=O)NC3=O)c3ccccc3n2)CC1 [sotrastaurin]
Method in brief: as §1

alvocidib = compound: CN1CC[C@H](c2c(O)cc(O)c3c(=O)cc(-c4ccccc4Cl)oc23)[C@H](O)C1 [alvocidib]
Method in brief: as §1

Tubastatin A = compound: CN1CCc2c(c3ccccc3n2Cc2ccc(C(=O)NO)cc2)C1 [Tubastatin A]
Method in brief: as §1

[6] = compound: CNC(=O)C1=CC=CC=C1NC2=NC(=NC=C2Cl)NC3=C(C=C(C=C3)N4CCOCC4)OC
Method in brief: as §1

defactinib = compound: CNC(=O)c1ccc(Nc2ncc(C(F)(F)F)c(NCc3nccnc3N(C)S(C)(=O)=O)n2)cc1 [defactinib]
Method in brief: as §1

[7] = compound: CNc1nc(-c2ccc3c(N)n[nH]c3c2)cc(N2C[C@@H](C(=O)NC3CCCCC3)CC[C@H]2C)n1
Method in brief: as §1

encorafenib = compound: COC(=O)N[C@@H](C)CNc1nccc(-c2cn(C(C)C)nc2-c2cc(Cl)cc(NS(C)(=O)=O)c2F)n1 [encorafenib]
Method in brief: as §1

[8] = compound: COC(=O)[C@H](CCSC)NC(=O)C1=C(C=C(C=C1)NC[C@H](CS)N)C2=CC=CC=C2
Method in brief: as §1

alisertib = compound: COc1cc(Nc2ncc3c(n2)-c2ccc(Cl)cc2C(c2c(F)cccc2OC)=NC3)ccc1C(=O)O [alisertib]
Method in brief: as §1

[9] = compound: COc1cc2nc(-c3cc(F)ccc3O)nc(N[C@@H]3CNC[C@H]3C(C)(C)O)c2cc1OC
Method in brief: as §1

gefitinib = compound: COc1cc2ncnc(Nc3ccc(F)c(Cl)c3)c2cc1OCCCN1CCOCC1 [gefitinib]
Method in brief: as §1

UniProt Q8WUM4, sequence (Q8WUM4 whole entry, looked up): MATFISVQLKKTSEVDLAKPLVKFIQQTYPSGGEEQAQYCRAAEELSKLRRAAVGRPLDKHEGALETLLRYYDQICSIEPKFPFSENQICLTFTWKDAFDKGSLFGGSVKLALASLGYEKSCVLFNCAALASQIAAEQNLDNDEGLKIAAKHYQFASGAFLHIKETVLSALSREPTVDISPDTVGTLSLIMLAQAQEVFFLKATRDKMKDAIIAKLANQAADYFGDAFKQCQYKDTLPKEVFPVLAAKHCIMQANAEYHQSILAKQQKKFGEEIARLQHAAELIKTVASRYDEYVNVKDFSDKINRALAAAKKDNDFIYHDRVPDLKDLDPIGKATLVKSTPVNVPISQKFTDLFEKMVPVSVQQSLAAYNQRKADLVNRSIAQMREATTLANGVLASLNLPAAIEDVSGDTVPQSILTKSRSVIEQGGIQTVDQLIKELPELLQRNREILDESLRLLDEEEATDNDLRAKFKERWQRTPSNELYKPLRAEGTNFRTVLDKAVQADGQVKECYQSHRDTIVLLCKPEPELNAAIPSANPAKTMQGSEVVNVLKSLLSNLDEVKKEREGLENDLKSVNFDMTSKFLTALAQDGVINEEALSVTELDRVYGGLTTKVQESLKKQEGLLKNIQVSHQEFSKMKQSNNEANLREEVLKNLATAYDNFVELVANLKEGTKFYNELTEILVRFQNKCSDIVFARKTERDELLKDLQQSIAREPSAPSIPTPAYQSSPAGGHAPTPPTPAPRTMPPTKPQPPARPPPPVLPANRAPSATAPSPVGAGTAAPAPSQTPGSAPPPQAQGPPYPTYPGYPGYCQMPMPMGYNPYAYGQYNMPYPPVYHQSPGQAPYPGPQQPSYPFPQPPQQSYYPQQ
UniProt Q9Y606, sequence (Q9Y606 whole entry, looked up): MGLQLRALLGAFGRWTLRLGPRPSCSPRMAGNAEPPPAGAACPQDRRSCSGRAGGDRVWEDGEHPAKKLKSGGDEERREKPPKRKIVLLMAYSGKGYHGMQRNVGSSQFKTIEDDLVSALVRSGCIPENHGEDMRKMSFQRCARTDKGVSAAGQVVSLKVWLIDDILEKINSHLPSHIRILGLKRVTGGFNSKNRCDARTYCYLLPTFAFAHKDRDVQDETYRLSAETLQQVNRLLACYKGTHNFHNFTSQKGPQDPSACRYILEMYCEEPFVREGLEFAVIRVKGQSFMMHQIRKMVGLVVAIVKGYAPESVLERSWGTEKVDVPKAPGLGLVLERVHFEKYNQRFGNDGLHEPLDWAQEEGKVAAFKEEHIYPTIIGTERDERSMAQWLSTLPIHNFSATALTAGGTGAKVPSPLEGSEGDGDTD
UniProt O43175, sequence (O43175 whole entry, looked up): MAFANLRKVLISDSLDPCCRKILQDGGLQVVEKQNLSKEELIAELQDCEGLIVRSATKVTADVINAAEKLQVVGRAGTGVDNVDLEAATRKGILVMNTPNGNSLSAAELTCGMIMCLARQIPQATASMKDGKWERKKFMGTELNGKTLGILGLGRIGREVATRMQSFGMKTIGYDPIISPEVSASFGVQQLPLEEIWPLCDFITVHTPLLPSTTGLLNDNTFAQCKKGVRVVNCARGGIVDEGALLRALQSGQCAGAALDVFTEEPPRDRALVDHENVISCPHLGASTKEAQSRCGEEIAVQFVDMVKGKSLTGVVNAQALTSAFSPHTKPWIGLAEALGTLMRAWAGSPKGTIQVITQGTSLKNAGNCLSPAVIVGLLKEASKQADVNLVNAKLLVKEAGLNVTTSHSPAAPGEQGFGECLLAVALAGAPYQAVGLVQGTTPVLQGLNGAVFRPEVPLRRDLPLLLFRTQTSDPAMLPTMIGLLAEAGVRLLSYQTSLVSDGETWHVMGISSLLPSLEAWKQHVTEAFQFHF
UniProt P07737, sequence (P07737 whole entry, looked up): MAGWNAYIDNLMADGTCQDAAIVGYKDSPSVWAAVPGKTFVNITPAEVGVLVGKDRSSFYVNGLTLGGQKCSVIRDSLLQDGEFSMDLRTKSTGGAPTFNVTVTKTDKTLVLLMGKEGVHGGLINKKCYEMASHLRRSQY
UniProt P28065, sequence (P28065 whole entry, looked up): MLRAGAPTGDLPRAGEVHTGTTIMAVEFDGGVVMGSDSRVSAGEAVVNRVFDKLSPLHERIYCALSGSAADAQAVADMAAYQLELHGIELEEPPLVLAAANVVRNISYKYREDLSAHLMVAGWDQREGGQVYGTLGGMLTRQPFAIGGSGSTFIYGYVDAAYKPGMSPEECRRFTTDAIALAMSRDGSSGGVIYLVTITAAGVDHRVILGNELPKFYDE
UniProt O15067, sequence (O15067 whole entry, looked up): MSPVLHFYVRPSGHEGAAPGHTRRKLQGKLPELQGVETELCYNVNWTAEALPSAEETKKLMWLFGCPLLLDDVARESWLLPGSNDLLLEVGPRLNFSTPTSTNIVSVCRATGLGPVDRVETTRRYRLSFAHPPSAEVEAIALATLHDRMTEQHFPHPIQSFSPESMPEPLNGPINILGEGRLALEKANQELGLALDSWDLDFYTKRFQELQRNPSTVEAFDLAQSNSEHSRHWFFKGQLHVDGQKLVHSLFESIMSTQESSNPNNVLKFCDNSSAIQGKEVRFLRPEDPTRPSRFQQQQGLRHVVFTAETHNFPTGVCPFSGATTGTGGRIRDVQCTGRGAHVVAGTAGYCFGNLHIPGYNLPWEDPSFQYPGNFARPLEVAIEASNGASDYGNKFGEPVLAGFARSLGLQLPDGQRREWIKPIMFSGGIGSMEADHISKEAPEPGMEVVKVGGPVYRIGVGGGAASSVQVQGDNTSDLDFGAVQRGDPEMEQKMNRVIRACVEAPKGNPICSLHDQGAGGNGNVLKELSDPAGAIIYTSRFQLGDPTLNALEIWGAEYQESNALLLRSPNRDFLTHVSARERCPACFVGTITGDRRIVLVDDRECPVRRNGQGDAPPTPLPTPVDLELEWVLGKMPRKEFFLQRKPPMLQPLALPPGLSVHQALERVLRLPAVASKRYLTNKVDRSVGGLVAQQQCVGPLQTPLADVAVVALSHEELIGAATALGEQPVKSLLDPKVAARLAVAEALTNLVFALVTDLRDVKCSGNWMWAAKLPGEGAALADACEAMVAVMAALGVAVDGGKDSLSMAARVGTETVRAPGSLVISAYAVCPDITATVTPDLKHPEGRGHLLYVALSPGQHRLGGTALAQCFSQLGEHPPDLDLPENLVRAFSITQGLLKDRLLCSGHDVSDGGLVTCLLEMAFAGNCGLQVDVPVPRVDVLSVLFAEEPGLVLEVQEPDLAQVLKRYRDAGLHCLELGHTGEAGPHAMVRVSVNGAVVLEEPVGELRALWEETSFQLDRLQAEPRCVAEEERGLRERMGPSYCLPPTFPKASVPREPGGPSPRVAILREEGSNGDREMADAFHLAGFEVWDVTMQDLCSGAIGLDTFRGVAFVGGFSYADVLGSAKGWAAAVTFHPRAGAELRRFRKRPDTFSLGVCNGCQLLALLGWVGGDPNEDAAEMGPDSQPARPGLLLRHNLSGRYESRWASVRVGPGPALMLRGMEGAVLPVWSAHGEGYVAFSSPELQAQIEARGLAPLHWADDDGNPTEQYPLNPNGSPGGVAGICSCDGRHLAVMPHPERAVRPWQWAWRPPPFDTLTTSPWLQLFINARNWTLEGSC
UniProt Q9UHX1, sequence (Q9UHX1 whole entry, looked up): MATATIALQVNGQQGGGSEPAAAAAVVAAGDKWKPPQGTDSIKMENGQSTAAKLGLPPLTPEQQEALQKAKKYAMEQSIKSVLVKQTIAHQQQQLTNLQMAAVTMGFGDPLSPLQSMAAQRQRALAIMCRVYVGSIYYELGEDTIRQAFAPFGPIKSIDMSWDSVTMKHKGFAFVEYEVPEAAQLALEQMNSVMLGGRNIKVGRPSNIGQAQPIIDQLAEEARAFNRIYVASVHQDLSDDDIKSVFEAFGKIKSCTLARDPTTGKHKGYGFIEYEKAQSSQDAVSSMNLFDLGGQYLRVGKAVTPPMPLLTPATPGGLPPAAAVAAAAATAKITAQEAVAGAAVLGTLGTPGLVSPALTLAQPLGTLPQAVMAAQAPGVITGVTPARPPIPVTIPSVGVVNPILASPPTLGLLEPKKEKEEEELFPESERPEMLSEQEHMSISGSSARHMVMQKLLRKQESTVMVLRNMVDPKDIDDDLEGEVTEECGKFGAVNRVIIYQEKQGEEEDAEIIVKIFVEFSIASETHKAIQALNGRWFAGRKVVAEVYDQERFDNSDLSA
UniProt P0CAP2, sequence (P0CAP2 whole entry, looked up): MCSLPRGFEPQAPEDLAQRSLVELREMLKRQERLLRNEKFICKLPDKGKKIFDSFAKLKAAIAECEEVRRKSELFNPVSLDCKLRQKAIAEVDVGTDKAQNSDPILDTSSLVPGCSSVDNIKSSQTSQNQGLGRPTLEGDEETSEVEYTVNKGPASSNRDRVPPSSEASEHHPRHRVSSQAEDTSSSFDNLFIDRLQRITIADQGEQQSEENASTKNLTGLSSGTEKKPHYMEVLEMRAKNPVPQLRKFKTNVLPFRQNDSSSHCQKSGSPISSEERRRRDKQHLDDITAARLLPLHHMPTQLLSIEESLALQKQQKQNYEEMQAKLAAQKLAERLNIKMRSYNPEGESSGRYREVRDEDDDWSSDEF
UniProt O00625, sequence (O00625 whole entry, looked up): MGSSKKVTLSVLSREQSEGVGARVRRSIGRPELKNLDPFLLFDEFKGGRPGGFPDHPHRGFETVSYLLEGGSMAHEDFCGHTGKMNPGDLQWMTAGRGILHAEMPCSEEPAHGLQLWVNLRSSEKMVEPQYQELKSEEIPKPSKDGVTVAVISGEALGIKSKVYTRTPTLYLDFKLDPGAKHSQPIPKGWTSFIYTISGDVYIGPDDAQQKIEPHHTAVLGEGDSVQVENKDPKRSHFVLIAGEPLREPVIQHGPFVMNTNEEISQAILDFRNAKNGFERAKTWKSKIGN

Target	log2 fold change (vemurafenib)	log2 fold change [1]	log2 fold change (barasertib)	log2 fold change [2]	log2 fold change (volasertib)	log2 fold change [3]	log2 fold change [4]	log2 fold change [5]	log2 fold change (saracatinib)	log2 fold change (sotrastaurin)	log2 fold change (alvocidib)	log2 fold change (Tubastatin A)	log2 fold change [6]	log2 fold change (defactinib)	log2 fold change [7]	log2 fold change (encorafenib)	log2 fold change [8]	log2 fold change (alisertib)	log2 fold change [9]	log2 fold change (gefitinib)
PUF60 (UniProt Q9UHX1)	0.002	0.015	-0.005	0.002	0.003	-0.015	0.116	-0.018	0	-0.02	0.003	0.019	-0.02	-0.012	0.008	-0.013	0.019	0.005	-0.009	-0.022
PDCD6IP (UniProt Q8WUM4)	-0.003	0.015	0.083	-0.061	0.006	0.013	-0.073	-0.035	-0.068	-0.139	0.05	0	-0.002	-0.021	-0.042	-0.1	0.143	-0.039	0.013	-0.001
PRKCSH (UniProt K7ELL7)	0.089	0.02	-0.037	0.186	-0.04	0.013	0.217	-0.008	-0.011	-0.015	0.048	0.073	-0.026	0.006	-0.013	0.048	-0.002	0.018	0.083	-0.12
PKP3 isoform 2 (UniProt Q9Y446)	-0.087	0.05	-0.01	0.061	-0.005	0.05	0.027	-0.088	-0.037	0.001	-0.011	-0.126	0.067	0.035	0.017	0.098	0.095	0.019	0.031	-0.018
PLXNB2 (UniProt O15031)	0.011	-0.007	0.008	0.051	-0.021	-0.003	-0.043	-0.019	0.005	0.024	0	0.015	0.009	0.002	0.027	0.004	-0.107	0.017	0.054	0.016
PIR (UniProt O00625)	-0.023	0.098	-0.005	0.025	0.019	-0.055	0.205	-0.024	-0.006	-0.028	0.006	0.019	-0.011	-0.032	0.012	0.003	-0.07	0.016	-0.008	-0.012
PLEKHA5 isoform 6 (UniProt Q9HAU0)	0.003	-0.003	0.043	-0.005	0.003	0.026	-0.117	-0.088	0.027	0.02	-0.11	-0.074	0.02	0.065	0.006	-0.016	0.054	0.035	-0.03	-0.039
PSMB9 (UniProt P28065)	-0.105	0.037	0.158	0.335 (active)	0.028	-0.06	-0.165	0.027	0.037	0.018	-0.052	0.076	0.006	0.034	0.31	-0.076	0.027	-0.04	0.139	-0.016
PRMT7 (UniProt Q9NVM4)	0.058	-0.006	0.018	-0.02	0.001	-0.013	0.013	0.003	0.045	0.009	0.017	-0.069	0.024	-0.047	0.002	0.012	0.286 (active)	-0.015	0.007	0
PUS1 (UniProt Q9Y606)	0.026	0.002	0.055	-0.086	-0.077	0.028	-0.058	-0.02	0.035	-0.027	-0.002	-0.049	-0.008	0.002	-0.029	0	0.086	0.005	0.014	-0.019
PCBP2 isoform 3 (UniProt Q15366)	-0.059	-0.004	-0.006	-0.021	-0.003	0.057	-0.022	-0.002	-0.017	-0.006	0.038	-0.074	0.017	0.006	-0.075	0.049	-0.048	-0.001	-0.006	-0.009
POLR2M (UniProt P0CAP2)	0.014	0.02	0.021	-0.108	-0.024	0.008	-0.055	0.067	-0.007	0.041	-0.002	0.031	0.021	0.037	0.035	0.33 (active)	-0.047	-0.011	0.019	0.027
PFAS (UniProt O15067)	0.029	0.023	0.015	-0.048	-0.091	0	-0.023	0.001	-0.013	-0.015	-0.015	-0.01	0.009	0.022	0	-0.004	0.119	0.009	-0.011	-0.009
PPP3CA isoform 2 (UniProt Q08209)	-0.008	-0.037	0.025	0.046	-0.005	0.032	0.115	-0.182	0	-0.005	0.043	0.017	0.033	0.101	0.01	0.023	0	0.061	-0.001	0.09
PHGDH (UniProt O43175)	-0.005	-0.001	-0.049	0.02	-0.025	0.016	0.098	-0.051	-0.012	-0.027	0.028	-0.415 (active)	-0.081	0.022	0.018	0.006	-0.439 (active)	0.004	0.006	-0.016
PFN1 (UniProt P07737)	-0.01	-0.01	0.012	0.02	0.015	0.02	-0.02	0.028	-0.004	-0.005	-0.002	-0.01	-0.007	0.006	-0.024	-0.005	-0.097	0.004	-0.013	0.004
